In PubChem BioAssay:

Assay: calcein-AM signal in unstimulated myeloma cells – cell-based, calcein-AM fluorescence, 48 h, PK04 Diversity Set, profiling panel (AID 1166);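 note: cells grown under basal conditions without added stimulus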
Details: RPMI8226 myeloma viability, higher = more signal
Note: test concentration not given here.

Row | Structure (SMILES) | z-score
1 | COc1ccc([Si](C)(C)[C@@H]2[C@@H](CC(=O)N3CCC[C@H]3CO)O[C@]3(C(=O)N(Cc4ccc(N5CCOC5=O)cc4)c4ccccc43)[C@H]2C)cc1 | -4.54
2 | CC1CC/C=C\[C@H]2OC34C=CCN(c5ccc6ccccc6c5)C(=O)[C@H]3N(C(C)CO)C(=O)[C@@H]4C2C(=O)O1 (some centres undefined) | -0.311
3 | CCCCCCc1nc(-c2ccc(-c3ccc(Cl)c(Cl)c3)o2)cc2c1[Si](C(C)C)(C(C)C)OC2 | -4.4
4 | CCOC(=O)C1=CC[C@@H](c2ccccc2)N(S(=O)(=O)c2ccc(C)cc2)[C@H]1c1ccccc1I | -0.965
5 | COC(=O)[C@]1(Cc2ccccc2)N=C(c2ccc(OCCCO)cc2)O[C@@H]1c1ccccc1CN=[N+]=[N-] | -3.97
6 | CC(C)=CCCC=C(C)C(O)C1C=CC2C(=O)N(c3ccccc3)C(=O)C2N1Nc1ccc(C#N)cc1 (centres undefined) | -1.92
7 | CCOC(=O)C[C@H]1[C@H](OC(=O)c2ccccc2-c2ccccc2)[C@@H](NC(=O)C2CCCCC2)c2cc(OCCCO)ccc2N1C(=O)c1ccc2ccccc2n1 | -1.3

Assay: JC-1 mitochondrial signal, unstimulated HepG2 cells – cell-based, JC-1 fluorescence, 24 h, 100 nL compound, profiling panel (AID 1167)
Details: HepG2 mitochondrial potential, higher = more signal

Row | Structure (SMILES) | z-score
8 | O=C1N(Cc2ccccc2)c2ccccc2C[C@@]12COC(c1ccc(OCCCO)cc1)=N2 | -1.08
9 | COc1ccc([Si](C)(C)[C@H]2[C@H](CC(=O)N3Cc4ccccc4C[C@H]3CO)O[C@@]3(C(=O)N(c4ccccc4)c4ccccc43)[C@@H]2C)cc1 | 0.959
10 | C=C(COC)/C(=C/C[C@@H](OC(C)=O)c1ccccc1OCCO)c1cnc2ccccc2c1 | 0.23
11 | O=C(NCc1ccccc1)[C@@H]1c2ccccc2C(=O)N(Cc2cc(C(F)(F)F)cc(C(F)(F)F)c2)[C@H]1c1ccc(CO)cc1 | 1.45
12 | COCCOC(=O)N1C(=O)[C@@]2(c3cc(C#CCNC(N)=O)ccc31)[C@H](C(=O)Nc1nc3ccccc3s1)[C@H]1C(=O)O[C@H](c3ccccc3)[C@H](c3ccccc3)N1[C@@H]2c1ccccc1OCCO | -2.73
13 | CC=CC(O)C1C=CC2C(=O)NC(=O)C2N1Nc1ccc(Cl)cc1Cl (centres undefined) | -2.04
14 | CCCCN1CC=CC23O[C@@H]4/C=C\CCCOC(=O)C4[C@H]2C(=O)N(C(CO)C(C)C)[C@@H]3C1=O (some centres undefined) | -0.945
15 | COc1ccc([Si](C)(C)[C@H]2[C@H](CC(=O)N3Cc4ccccc4C[C@H]3CO)O[C@@]3(C(=O)N(C)c4c(Br)cc(C)cc43)[C@@H]2C)cc1 | -2.2
16 | CC(C)(C)N1CC=CC23O[C@@H]4/C=C\CCCOC(=O)C4[C@H]2C(=O)N(CCCCCO)[C@@H]3C1=O (some centres undefined) | -0.0838
17 | C=C(CCCC)/C(=C/C[C@H](OC(=O)c1ccncc1)c1ccccc1OCCO)c1cc(C(=O)OC)ccc1OC | 2.06
18 | COc1ccc(C(=O)Nc2ccc(CN3C(=O)[C@@]4(O[C@@H](CCn5cc(CCO)nn5)[C@H]([Si](C)(C)c5ccc(OC)cc5)[C@H]4C)c4ccccc43)cc2)cc1 | -1.29
19 | C#CCN1[C@@H](Cc2ccccc2)C(=O)O[C@H](Cc2ccccc2)[C@@H]1/C=C/C1CC1 | 2.46
20 | O=C1C=C(c2ccccc2)C(=O)C2=C1CC([C@H]1Oc3ccccc3S(=O)(=O)N3CCC[C@@H]13)=CC2 | -3.49
21 | COC(=O)[C@@]1(Cc2ccccc2)[C@H]2c3cc(C(=O)N4CCCC4)n(Cc4ccc(OC)c(OC)c4)c3C[C@H]2CN1C(=O)c1ccccc1 | 3.84
22 | O=C1c2ccccc2[C@@]2(Cc3ccccc3N(Cc3ccccc3)C2=O)[C@H](c2ccc(CO)cc2)N1Cc1ccccc1Cl | 1.1
23 | C=C(CCCC)C(=O)CC[C@@H](OC(=O)c1ccccc1-c1ccccc1C(=O)O)c1ccccc1OCCO | -0.688
24 | COC(=O)C1(Cc2ccccc2)C=C2C(=C(C)C(=O)C2C)CN1 (centres undefined) | -0.237
25 | CC[C@@H]1C=C(C(=O)O)[C@H](c2ccc(OC)cc2)N1S(=O)(=O)c1ccc(C)cc1 | -0.955
26 | COc1ccc([Si](C)(C)[C@@H]2[C@@H](CC(=O)N(CCO)Cc3ccccc3)O[C@]3(C(=O)N(Cc4ccc(I)cc4)c4ccccc43)[C@H]2C)cc1 | 1.17
27 | COc1ccc([Si](C)(C)[C@@H]2[C@@H](CC(=O)N3CCC[C@H]3CO)O[C@]3(C(=O)N(Cc4cccc(N5CCCCC5=O)c4)c4ccccc43)[C@H]2C)cc1 | -2.13
28 | CCOC(=O)C[C@H]1[C@H](OC(=O)Cc2ccc3c(c2)OCO3)[C@@H](NC(=O)c2ccc3ccccc3n2)c2cc(OCCCO)ccc2N1C(=O)Cc1ccc(OC)cc1 | 2.42
29 | O=C1[C@H]2C=C(I)[C@H](C[C@@H]2OCCCCCCO)[C@@]12CO2 | -1.58
